Source: PubChem BioAssay (National Center for Advancing Translational Sciences (NCATS))
Shown are actives, neighbours in structure and some others; about 8% of the full set was active somewhere.
MCF10A rerep: A quantitative high throughput screen for small molecules that induce DNA re-replication in MCF 10a normal breast cells; MCF 10A DNA re-replication, Hoechst nuclear intensity, 48 h; Potency, µM (series often up to 46.1 µM), hits mostly activators; AID 624296, 2012; hit rate 2.9% among 350,000; also: nearly all actives have a fitted effect of over 50% in size
HT1080 IDH1KD tx: qHTS for induction of synthetic lethality in tumor cells producing 2HG: qHTS for the HT-1080-IDH1KD cell line; HT-1080 IDH1 knockdown viability, ATP luminescence, 48 h; Potency, µM (highest dose often 46.1 µM), actives largely listed as cytotoxic; AID 686971, 2013; hit rate 2% among 360,000
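Luminescent ATP read-out (CellTiter-Glo, 10 min at room temperature) after 48 h compound exposure at 37 °C gave viability of IDH1-knockdown HT-1080 cells. Activity was normalised to DMSO and cell-free wells, then fitted as concentration-response curves.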
HT1080-NT tox: qHTS for induction of synthetic lethality in tumor cells producing 2HG: qHTS for the HT-1080-NT fibrosarcoma cell line; HT-1080-NT fibrosarcoma viability, CellTiter-Glo ATP luminescence, 48 h; Potency, µM (titrated, usually from 46.1 µM), usual class: cytotoxic; hit rate 1.6% among 360,000;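 also: NT is the 2HG producing partner of a matched IDH1 knockdown line; nearly all actives have a fitted effect of over 55% in size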
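750 cells/well, RPMI + 5% FBS; 2 h settle, compound pin-transfer, 48 h at 37 degrees C. CellTiter-Glo 10 min RT, luminescence. Normalized to DMSO and media-only wells.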
SW480 rerep: A quantitative high throughput screen for small molecules that induce DNA re-replication in SW480 colon adenocarcinoma cells. SW480 DNA re-replication, Hoechst DNA content imaging, 48 h. Potency, µM (series often up to 46.1 µM), hits mostly activators. hit rate 1.8% among 340,000; also: nearly all actives have a fitted effect of over 55% in size
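DNA re-replication was detected as more nuclei of elevated Hoechst intensity after 48 hr exposure to compound (23 nL pinned per well of 250 cells).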
KB-V1 cytotox: qHTS assay for MDR1-selective chemotherapeutics: Primary screen using the drug-selected MDR subline cells KB-V1. KB-V1 MDR cells viability, CellTiter-Glo, 72 h. Potency, µM (series often up to 46.1 µM), actives largely listed as cytotoxic. hit rate 3.4% among 400,000. AID 1347076, 2019; also: nearly all actives have a fitted effect of over 60% in size
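KB-V1 cells (P-gp-expressing MDR subline of KB-3-1) in phenol-red-free DMEM with 10% FBS were exposed to library compounds over a concentration series for 72 h at 37 degrees C. Viability read by CellTiter-Glo luminescence; concentration-effect curves fitted after normalization.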
KB-3-1 tox: qHTS assay for MDR1-selective chemotherapeutics: Primary screen using the parental adenocarcinoma cell KB-3-1; Potency, µM (highest dose often 46.1 µM), actives largely listed as cytotoxic; KB-3-1 viability, CellTiter-Glo ATP luminescence, 72 h; hit rate 1.4% among 400,000; AID 1347075, 2019; also: nearly all actives have a fitted effect of over 60% in size
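Screening of KB-3-1 cells (DMEM, 10% FBS, phenol-red free) ran from lowest to highest compound concentration; after 72 h at 37 °C viability was read luminescently and curves fitted.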
Hits are given with their value; n = inactive; u = inconclusive; x = no result given; ! = repeats disagree; [ ] = another dose, or the depositor's remark. Calls follow the shape of the dose curve; as a rule, active = well fitted curve in the direction sought with a large enough effect; inconclusive = small, poorly fitted or top-dose-only effect, or another doubt; inactive = no such curve, though single readings can be large; an effect the other way counts as inactive or inconclusive.

SMILES	MCF10A rerep	HT1080 IDH1KD tx	HT1080-NT tox	SW480 rerep	KB-V1 cytotox	KB-3-1 tox
CCOP(=O)(CCP(=O)(OCC)OCC)OCC.C[CH2][Sn]([Cl])([Cl])[CH2]C	u	4.6µM	u	u	u	u
CCCCCSc1cc(OC)c(CCNC)cc1OC	n	21µM	u	u	n	n
CN1CCN(c2csc3ccc(F)cc3c2=O)CC1	x	x	x	x	n	n
CC[C@@]1(O)C(=O)OCc2c1cc1n(c2=O)Cc2cc3c(NC(=O)CN)cccc3nc2-1	u	1.8µM	2.3µM	u	n	n
CCOC(=O)[C@]12Cc3ccccc3[C@H]1N(Cc1ccccc1)C(=O)c1ccccc12	n	n	n	n	u	n
CCCc1nc2ccc(Br)cc2c(=O)n1-c1ccc([N+](=O)[O-])c(C(F)(F)F)c1	u	u	u	u	16µM	u
COc1cc([C@@H]2c3cc4c(cc3[C@@H](OC)[C@H]3COC(=O)[C@H]23)OCO4)cc(OC)c1O	u	u	u	5.2µM	u	u
CCCCOP(=O)(c1ccc(N(C)C)cc1)C(Nc1ccccc1)c1ccccc1 (configuration not stated)	21µM	n	n	u	3.7µM	u
Nc1nc(N)nc(NC2CC2)n1	n	x	x	n	x	x
Fc1cccc(-c2ccc3c(c2)CNCc2cnnn2-3)c1	x	n	n	x	n	n
O=C(Nc1nnc(SCc2ccccc2Cl)s1)C1COc2ccccc2O1 (configuration not stated)	u	n	n	n	n	n
COc1ccc(C(=O)N2CCC3(CC2)OCCO3)cc1	n	n	n	n	n	n
CN(C)P(=O)(C(Cl)=C(N1CCCCC1)N1CCCCC1)N(C)C	n	13µM	n	n	n	n
CCOC(=O)c1c(C)n(Cc2ccccc2)c2ccc(OCC(O)Cn3nc(C)nc3C)cc12 (configuration not stated)	n	n	n	n	n	n
CCC(C)C1N=C(c2ccccc2)c2cc(Cl)ccc2N(CC(=O)NCc2ccco2)C1=O (configuration not stated)	n	n	n	n	n	n
CCN(CC)C(=O)c1ccc(NC(=O)c2cccc(F)c2)cc1	n	n	n	n	21µM	n
Cc1cccc(C(=O)NC2CC3CCCC(C2)N3Cc2ccccc2)c1 (configuration not stated)	n	n	n	u	n	n
O=c1[nH]c2ccccc2n1C1CCN(C(CCc2ccccc2)c2nnnn2-c2ccc3c(c2)OCCO3)CC1 (configuration not stated)	x	15µM	13µM	x	23µM	u
COc1ccc(OC)c(NC(=O)Cn2cc(C(=O)c3ccccc3F)c3ccccc32)c1	x	x	x	x	n	u
CCOC(=O)C(C)Oc1cc(C)cc2oc(=O)c3c(c12)CCCC3 (configuration not stated)	u	n	n	n	10µM	n
CC(C)[C@@]1(NC(=O)[C@@H]2C[C@@H]3c4cccc5[nH]cc(c45)C[C@H]3N(C)C2)O[C@@]2(O)[C@@H]3CCCN3C(=O)[C@H](Cc3ccccc3)N2C1=O	21µM!	n	n	18µM!	n	n
CCC1(OC(=O)CN)C(=O)OCc2c1cc1n(c2=O)Cc2cc3ccccc3nc2-1 (configuration not stated)	n	0.73µM	1µM	n	u	u
O=C(c1ccc(CNS(=O)(=O)c2ccc(Br)cc2)cc1)N1CCC2(CC1)OCCO2	u	n	n	0.58µM!	n	n
Oc1c(Cl)c(Cl)c(Cl)c(Cl)c1Cl	8.2µM	u	u	n	u	n
Cc1cccc(C)c1-n1nnnc1C(CCc1ccccc1)N1CCC(n2c(=O)[nH]c3ccccc32)CC1 (configuration not stated)	x	n	n	x	u	u
CCc1ccc(-n2nc(C)c3c2NC(=O)CSC3c2ccc(OC)cc2OC)cc1 (configuration not stated)	x	x	x	x	n	u
